Whole data set: some 33,000 sequences, median “E-score (-0.5 to 0.5)” near -0.017, cut for the highest 2% near 0.3. Shown is part of a subset that was picked to be rich in the highest values.
biological target: T1, Sut1 (UniProt P53032); assay: PBM E-score (8-mer binding enrichment) (E-score (-0.5 to 0.5)); higher = stronger / more preferred TF binding; settings: protein concentration: 200 nM; construct: GST-full length
T1 sequence: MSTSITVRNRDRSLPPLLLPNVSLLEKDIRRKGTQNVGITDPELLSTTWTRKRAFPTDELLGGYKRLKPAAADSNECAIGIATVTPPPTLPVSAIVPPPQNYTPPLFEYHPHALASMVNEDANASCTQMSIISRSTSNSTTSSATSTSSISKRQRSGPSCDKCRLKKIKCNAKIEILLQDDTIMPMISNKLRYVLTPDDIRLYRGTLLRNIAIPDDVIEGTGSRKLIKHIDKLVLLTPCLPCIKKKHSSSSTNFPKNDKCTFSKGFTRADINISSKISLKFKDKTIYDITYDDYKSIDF
Experimental: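 Universal 'all 10-mer' protein binding microarrays (Agilent AMADID 015681) probed with GST-tagged S. cerevisiae TFs (full-length or DBD) made by in vitro transcription/translation (PURExpress), about 100-200 nM. Bound TF was detected with fluorescent anti-GST. Each ungapped 8-mer (which stands for itself and its reverse complement) is scored by the PBM enrichment score (E-score), a modified Wilcoxon-Mann-Whitney statistic from -0.5 to +0.5, computed with the Universal PBM Analysis Suite. Scale: above 0.35 generally sequence-specific binding.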

Sequence | PBM E-score
AGGTGTGG | -0.0561
GACACGGA | 0.296
GAGGCTCC | 0.0186
CAGTCAAA | 0.0987
CCGCTCAA | -0.078
TTCATGAA | 0.00239
GGTGAGAA | 0.137
GAACCGTA | -0.234
CAACGGTC | -0.0872
ATATCGGC | -0.0245
ACTCATCG | 0.0167
CGTAGCAG | -0.128
TGTGTAAA | 0.194
GCGGACTA | 0.404
GTCCGATA | 0.362
TGCGTTAA | -0.00864
AGTAGACC | -0.172
CTTGGGGC | -0.245
CAGCCTAC | -0.0545
CCCGAGAA | 0.157
GGACTTAA | 0.326
TATACTGA | 0.292
CATGAAGC | -0.0952
AGCTCCTC | -0.098
GCCCAGCC | -0.184

Sequence | PBM E-score
GATACGGA | 0.364
GAAGCTCC | 0.35
GGACTTGA | 0.339
GACTCCGC | 0.429
GCCTCGGA | 0.198
CCAGGATC | -0.201
AGTGTGGA | 0.0491
CGTCCGTA | 0.0823
CGTTGGCA | -0.0897
ATGCCGGG | -0.0609
GACCTTCC | 0.0118
AATAGAGC | 0.0828
AGGAGCCG | -0.281
CCGAGTTC | 0.0827
ATCGGAAG | 0.253
ATGCCGGA | 0.325
AGATGGTA | 0.0768
CTCCGTAA | 0.328
CATACGGC | -0.156
AATATATT | 0.31
AGAGAGTA | -0.0447
CTTAACAC | -0.122
CACCGGAC | 0.409
GCCCGGAA | 0.244
AGCAGGTC | -0.176

Sequence | PBM E-score
ATTATTTG | 0.319
TTAGCCAA | -0.0233
GTGATAAA | 0.0786
AGGAATTC | -0.203
AAGGTCTC | -0.0653
GTCCGAGA | 0.428
CTAGCCTC | -0.268
GGATTTCA | 0.117
ATTAATAA | 0.265
AAAATCGC | 0.159
AATCCGTC | 0.0795
CTTGAACA | 0.0785
CTTTCGGA | 0.395
AGAACTAC | 0.0481
GTATAAAA | 0.317
GAAGATTC | 0.171
CTGCGAGC | -0.126
ATGTGGGG | -0.203
GTCAGGAC | -0.206
GATAATAA | 0.234
GAGTTGAA | 0.18
GGGAATAA | 0.233
AAAAAACT | 0.198
ATGCAATC | 0.102
CCCGAGGA | -0.118

Sequence | PBM E-score
ACCATGAG | -0.166
CACAAATA | 0.13
AGGCCTTA | -0.127
GGGCGTGA | -0.182
CTCCTGAA | -0.0399
CGAGGTCA | -0.0467
CTTTATTA | 0.261
ACCCCGGA | 0.426
GATCCGGA | 0.324
AACACCGG | 0.301
AGTTAAGA | 0.0414
CAATTTCA | 0.00344
CTTATAAA | 0.181
ATCCGTCC | -0.0115
ACAAGAAA | 0.218
AGTACTCC | 0.325
GCTACTCA | 0.0293
GTGACGAA | -0.0161
GCGCCGGA | 0.196
AAATATTC | 0.207
CGCGGAGA | 0.387
AATTGGAT | 0.131
CAGATGGG | -0.192
CAAAATTG | 0.0231
CACCGACC | -0.226

Sequence | PBM E-score
GATGGTGA | -0.174
TAACCGGA | 0.332
ATTTCCGC | 0.156
AACCGGCC | -0.0986
CAACCCCG | 0.355
ACAAATAC | 0.205
AATGTGAG | 0.13
CGGAGCGC | 0.118
AGGGCTGA | -0.161
ATCGGAGG | 0.0998
ACTTGAAC | 0.157
CACCGAAC | -0.0118
ATGGAGTA | 0.179
GCATGCGA | 0.0246
GCGGACAA | 0.23
ACTCGGGC | -0.0385
ACATCGGC | -0.0386
GCCAAGCC | -0.0191
AGCATTGA | -0.0961
AGCTATAG | -0.136
CCTAGCCC | -0.128
TACTATAA | 0.306
GATTTCAA | 0.147
GAGTTCAA | 0.152
ATTCTACC | 0.0903

Sequence | PBM E-score
GCTTCGGA | 0.324
TAAACGGA | 0.321
ATAAGTTC | 0.261
ATAAATTG | 0.268
GGAGAGCA | -0.125
GCTTTTTA | 0.161
ACACCGGT | 0.0191
TAATATAA | 0.306
ACACCGGA | 0.343
CAAAATAA | 0.201
TACAACAA | 0.286
ACTCCGAT | 0.491
ACCCTGGG | -0.279
CGCCAAAG | -0.237
CGGAAAGA | 0.312
ACAACAGT | 0.0455
CGGAATTA | 0.349
ATTAAAGA | 0.311
AGACGGCT | -0.121
AGGTCCAG | -0.0827
GAGTGGTA | -0.0154
ACCGGAGA | 0.43
GCTCCGAC | 0.267
TAGCTATA | -0.0172
ACGGTCTA | -0.0922

Sequence | PBM E-score
ATGATTTA | 0.222
ATTATATA | 0.337
AAATATGA | 0.114
CAATCGAG | -0.309
CAATGGGG | -0.163
AAATGATG | 0.16
ATAGTGGG | -0.0539
CCCGGACA | 0.354
CGTCTCGA | -0.113
ATCTCCCG | -0.0416
ATTCCGAC | 0.219
TCCGGAGA | 0.409
CAGACTAG | -0.288
AAGTCTGA | -0.193
GTTGTTGA | 0.0996
AACTTTAA | 0.325
CTATACTA | 0.21
ATAAACTG | 0.047
ACGTCGAT | 0.0428
AAAACTCG | 0.199
GTCGGAGA | 0.325
CGCCGGCG | 0.375
